Data from PubChem BioAssay (NCI).
This is part of a sample that, as a whole, favours compounds with a hit. Of some 83,000 tested, about 20% had one in any assay.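 Cell lines were cultured in 96-well plates, exposed to a single compound concentration, and assessed for percent growth 48 hours later.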 Unmarked numbers belong to inactive results. The source made the active and inactive calls. How the source made its calls: active means growth percent below 10; inactive means the rest.

Legend:
Assay in all cases: NCI-60 one-dose screen, 48 h (100 = growth as untreated, 0 = no growth, -100 = all killed)
Conditions in all cases: 10 µM unless noted
DU-145 prostate = system: DU-145 prostate
K-562 leukemia = system: K-562 leukemia
MALME-3M melanoma = system: MALME-3M melanoma
MDA-MB-231 breast = system: MDA-MB-231 breast
RXF 393 renal = system: RXF 393 renal
SF-268 CNS = system: SF-268 CNS
SF-295 CNS = system: SF-295 CNS
SF-539 CNS = system: SF-539 CNS
UACC-257 melanoma = system: UACC-257 melanoma
M14 melanoma = system: M14 melanoma
HCT-15 colon = system: HCT-15 colon
HT29 colon = system: HT29 colon
SNB-75 CNS = system: SNB-75 CNS
SNB-19 CNS = system: SNB-19 CNS
U251 CNS = system: U251 CNS
PC-3 prostate = system: PC-3 prostate
SK-MEL-5 melanoma = system: SK-MEL-5 melanoma
UACC-62 melanoma = system: UACC-62 melanoma
LOX IMVI melanoma = system: LOX IMVI melanoma
SK-MEL-28 melanoma = system: SK-MEL-28 melanoma

Structure (SMILES)	growth (DU-145 prostate)	growth (K-562 leukemia)	growth (MALME-3M melanoma)	growth (MDA-MB-231 breast)	growth (RXF 393 renal)	growth (SF-268 CNS)	growth (SF-295 CNS)	growth (SF-539 CNS)	growth (UACC-257 melanoma)	growth (M14 melanoma)	growth (HCT-15 colon)	growth (HT29 colon)	growth (SNB-75 CNS)	growth (SNB-19 CNS)	growth (U251 CNS)	growth (PC-3 prostate)	growth (SK-MEL-5 melanoma)	growth (UACC-62 melanoma)	growth (LOX IMVI melanoma)	growth (SK-MEL-28 melanoma)
CCNC(=O)Oc1ccc(/C(=C(/C)c2ccc(OC)cc2)c2ccc(OCCN3CCCCCC3)cc2)cc1	76%	2.3% (active)	-3.44% (active)	46.8%	12.3%	64%	-20.9% (active)	18.4%	-32.4% (active)	-73.3% (active)	-25.8% (active)	10.5%	59.4%	61%	38.8%	31.3%	78.5%	41%	-6.62% (active)	19.8%
Cc1cc(NS(=O)(=O)c2ccc(NC(=O)CSc3nc4ccccc4c(=O)n3-c3ccccc3)cc2)no1	108%	54.1%	94.7%	98.7%	93.8%	98.9%	99.2%	95.3%	98.4%	90.3%	106%	104%	77.3%	94.2%	100%	95%	98.4%	88.6%	94.1%	95.9%
Cc1ccc(C(=O)Nc2ccc(CNCCN3CCOCC3)c(C(F)(F)F)c2)cc1C#Cc1cnc2cccnn12	33.5%	5.07% (active)	-44.6% (active)	-18.5% (active)	-54.2% (active)	15.6%	-24.7% (active)	-69.3% (active)	-45.3% (active)	-7.89% (active)	7.26% (active)	2.36% (active)	-18% (active)	36.6%	6.06% (active)	19.3%	-85.9% (active)	15.1%	-85.6% (active)	-6.46% (active)
O=C(Nc1ccc(N2CCOCC2)cc1)Nc1ccc2c(ccn2C(=O)c2cccc(F)c2)c1	60.2%	77.3%	49.4%	60.1%	-0.178% (active)	65.2%	32.5%	28.3%	61.2%	51.3%	78.6%	76%	12.3%	46.9%	41.5%	49.3%	69.4%	42.3%	23%	59.2%
CSc1ccc(/C(=N/N=C(N)N)c2ccc(F)cc2)cc1	20.9%	0.0764% (active)	90.4%	24.2%	-4.77% (active)	36.3%	11.8%	10.4%	66.1%	3.79% (active)	6.59% (active)	4.2% (active)	44.2%	25.7%	11.2%	20%	-11.3% (active)	36.2%	5.46% (active)	60.9%
Nc1ccc(Nc2ncnc3sc4c(c23)CCN(Cc2ccccc2)C4)cc1	106%	96.7%	103%	86.6%	91.2%	101%	97.8%	78.5%	106%	106%	100%	101%	88.7%	97.2%	102%	89.1%	96.6%	87.8%	101%	102%
C=C(C)[C@@H]1CC[C@]2(C(=O)O)CC[C@]3(C)[C@H](CC[C@@H]4[C@@]5(C)C/C(=C/c6ccccn6)C(=O)C(C)(C)[C@@H]5CC[C@]43C)[C@@H]12	45.5%	29.3%	72.5%	61.7%	62.1%	51.5%	34%	46.8%	46.5%	59%	18.9%	40.8%	61.1%	50.3%	27.9%	28.4%	31.8%	40.1%	34.6%	64%
O=C(CSc1nnc(-c2cccs2)n1-c1ccccc1)Nc1ccccc1F	102%	26.6%	70.2%	86.5%	90.7%	93.7%	83.2%	87.9%	95.3%	74.7%	52.7%	75.1%	84.4%	83.2%	89.3%	93.3%	91.2%	57.7%	78.9%	81.1%
Cc1csc(/N=C(N)/N=C(\N)c2cccs2)n1	110%	95.7%	102%	99.5%	106%	103%	113%	99.1%	104%	99.1%	100%	116%	94.3%	103%	97%	92.3%	99.5%	94.7%	104%	117%
Oc1[nH]c2ccc(Cl)cc2c1N=Nc1nc(N=Nc2c(O)[nH]c3ccc(Cl)cc23)nc(N2CCOCC2)n1	88.4%	32.9%	56.4%	36.3%	13.7%	49.1%	45.7%	16%	82%	77.5%	91.6%	91.1%	-0.671% (active)	-9.43% (active)	3.81% (active)	56.1%	46.1%	51.6%	23.2%	55%
CN1CCN(Cc2ccc(NC(=O)c3cncc(C#Cc4cnc5ccc(OCC6COC6)nn45)c3)cc2C(F)(F)F)CC1	-83.1% (active)	0.233% (active)	-88.2% (active)	-63% (active)	-78.5% (active)	-70.2% (active)	-93.7% (active)	-88.2% (active)	-51.6% (active)	-86.8% (active)	-32.9% (active)	-50.9% (active)	-97.9% (active)	-44.9% (active)	-66.8% (active)	-27.7% (active)	-97% (active)	-49.8% (active)	-94% (active)	-85% (active)
CN1CCN(Cc2ccc(NC(=O)c3cncc(C#Cc4cnc(N)nc4)c3)cc2C(F)(F)F)CC1	34.4%	5.93% (active)	-31.1% (active)	-7.34% (active)	26.4%	28.1%	33.1%	14.6%	22.1%	-19.3% (active)	17.2%	14.3%	41.5%	57.4%	30.3%	35.1%	38%	-0.0134% (active)	4.32% (active)	2.04% (active)
Cc1ccc(S(=O)(=O)c2nc(-c3ccc(F)cc3)oc2S(C)(=O)=O)cc1	77%	1.76% (active)	-45.6% (active)	65%	40.3%	95.1%	95.4%	58.1%	90.3%	64%	13.4%	55.1%	87.2%	91.4%	96.1%	91.8%	98.4%	84.4%	-68.8% (active)	79.8%
Cc1ccccc1N1CCN(C2=C(Cl)C(=O)c3ncccc3C2=O)CC1	20.3%	7.01% (active)	-14.5% (active)	88.3%	-10.9% (active)	80.2%	86.8%	78.9%	21.7%	36.2%	4.38% (active)	94.9%	82.6%	74.9%	71.3%	66.1%	88.8%	66.2%	1.19% (active)	35.9%
O=C(CSc1cc[n+](CCCCO)c2ccccc12)n1ccc2ccccc21	110%	98.2%	99.7%	88.2%	107%	109%	99.7%	99.2%	95.2%	96.6%	104%	103%	96.1%	100%	96.3%	97.6%	98.7%	93.5%	103%	110%
